FLuc counter: firefly luciferase modulation, counter-screen for miR-21 project; actives 6.9% (n = 360,000); Potency, µM (series often up to 57.5 µM), most hits filed as inhibitors; purified FLuc, Km substrates, luminescence inhibition; P08659; also: nearly all actives have a fitted effect of over 55% in size
Target sequence (P08659 whole entry, looked up): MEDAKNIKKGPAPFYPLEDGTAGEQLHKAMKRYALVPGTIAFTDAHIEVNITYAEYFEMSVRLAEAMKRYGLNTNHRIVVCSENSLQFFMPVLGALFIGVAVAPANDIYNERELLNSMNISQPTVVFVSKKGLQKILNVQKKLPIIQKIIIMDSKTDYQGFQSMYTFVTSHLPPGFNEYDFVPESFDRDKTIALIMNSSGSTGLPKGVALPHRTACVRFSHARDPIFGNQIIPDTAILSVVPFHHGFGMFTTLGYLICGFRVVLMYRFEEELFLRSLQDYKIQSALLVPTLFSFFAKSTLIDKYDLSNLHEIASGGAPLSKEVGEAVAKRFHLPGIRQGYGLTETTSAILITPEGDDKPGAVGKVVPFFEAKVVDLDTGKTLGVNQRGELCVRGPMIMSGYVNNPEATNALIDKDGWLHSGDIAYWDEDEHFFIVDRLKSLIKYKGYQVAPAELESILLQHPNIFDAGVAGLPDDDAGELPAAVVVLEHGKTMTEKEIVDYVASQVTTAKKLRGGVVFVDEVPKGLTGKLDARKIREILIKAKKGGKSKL
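Biochemical qHTS of compounds, final roughly 60 µM downward over six points, against 10 nM purified firefly luciferase using Km concentrations of substrates (10 uM D-luciferin, 10 uM ATP) in Tris acetate pH 7.5 buffer; luminescence output.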
ELG1 genotoxic: genotoxicity induction in ELG1-luciferase HEK293T cells | HEK293T ELG1-luciferase reporter, luminescence, 16 h | actives 1.3% (n = 330,000) | AID 504466 | Potency, µM (doses to about 46 µM), actives largely listed as activators; also: nearly all actives have a fitted effect of over 60% in size
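HEK293T cells expressing luciferase-tagged ELG1 were treated with compound or DMSO for 16 hr at 37°C. Luciferase activity was then read after 30 min with ONE-Glo at room temperature; rising signal flags genetic stress.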
NPC1 promoter act: NPC1 promoter activation. Huh7 NPC1 promoter luciferase reporter, 24 h. actives 2.4% (n = 320,000). Potency, µM (highest dose often 9.22 µM), usual class: activators. AID 485313; also: nearly all actives have a fitted effect of over 60% in size
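Stably transfected Huh7 (NPC1 promoter→luciferase), 1500 cells/well in Opti-MEM + 10% FBS, 2 h settle, then compound 24 h at 37 °C. Luminescence after 10 min with Amplite reagent.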
SMN2 splice enh: increases expression of the SMN2 splice variant; HEK293 SMN2-luciferase splicing reporter, luminescence, 30-36 h; Potency, µM (top dose mostly 46.1 µM), hits mostly activators; actives 2.8% (n = 210,000); also: nearly all actives have a fitted effect of over 55% in size
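qHTS luciferase splicing reporter: luminescence rises when SMN2 exon 7 is included in transfected HEK293 cells. Compound exposure lasted 30-36 h at 37C, with 4.5 mM final sodium butyrate as control, followed by a ONE-Glo read.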
Rab9 prom act: activators of Rab9 promoter. Huh7 Rab9 promoter-luciferase reporter, luminescence, 24 h. Potency, µM (titrated, usually from 9.22 µM), hits mostly activators. actives 2.8% (n = 320,000); also: nearly all actives have a fitted effect of over 60% in size
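Huh7 cells stably carrying Rab9 promoter–luciferase reporter, plated 1500 cells/well, compound added after 2 h and incubated 24 h at 37 °C; luciferase luminescence then read after 10 min with detection reagent.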
ELG1 repair inh: ELG1-dependent DNA repair inhibition | Potency, µM (highest dose often 46.1 µM), most hits filed as inhibitors | AID 504467 | HEK293T ELG1-luciferase reporter, luminescence, 16 h; DNA damage induced by 5-fluorouridine | actives 2.3% (n = 330,000); also: nearly all actives have a fitted effect of over 55% in size
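Quantitative HTS, concentration-response format. 2,000 cells/well co-treated with 5-fluorouridine and compound, 16 hr in 5% CO2 at 37 °C; ONE-Glo luminescence read after 30 min.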
A number is an active result; [ ] = dose if it differs, or a comment. Hits are enriched below; roughly 9.4% of the tested compounds scored in any of these assays. Calls follow the shape of the dose curve; as a rule, active = well fitted curve in the direction sought with a large enough effect; inconclusive = small, poorly fitted or top-dose-only effect, or another doubt; inactive = no such curve, though single readings can be large; an effect the other way counts as inactive or inconclusive.

O=C(CSCc1ccco1)c1cccs1 was read as FLuc counter 9.5µM, ELG1 genotoxic 12µM, NPC1 promoter act 4µM, SMN2 splice enh inactive, Rab9 prom act 1.3µM and ELG1 repair inh inconclusive.
CCN(CC)CCN1C(=O)C(=O)/C(=C(/O)c2ccc(OC)cc2)C1c1ccco1 (stereo not drawn) was read as FLuc counter inconclusive, ELG1 genotoxic inactive, NPC1 promoter act inactive, Rab9 prom act inactive and ELG1 repair inh inconclusive.
O=C(O)CNC(=O)[C@@H](CS)Cc1ccccc1 was read as SMN2 splice enh inactive.
Cn1cc2cccc([N+](=O)[O-])c2n1 was read as FLuc counter inactive, ELG1 genotoxic inactive, NPC1 promoter act inactive, SMN2 splice enh inactive, Rab9 prom act inactive and ELG1 repair inh inactive.
Screening CC(C)(C)C(=O)Nc1nnc(CCc2ccccc2)s1 returned FLuc counter 12µM, ELG1 genotoxic inconclusive, NPC1 promoter act 4µM, Rab9 prom act 5.6µM and ELG1 repair inh inconclusive.
`Cc1ccsc1/C=N/NC(=O)CNC(=O)c1ccccc1` gave FLuc counter inactive, ELG1 genotoxic inactive[9.26 µM], NPC1 promoter act inactive, Rab9 prom act inactive and ELG1 repair inh inactive.
For COC(=O)C1CCN(C(=O)Nc2ccc(OC)cc2)CC1 the results were FLuc counter inactive, ELG1 genotoxic inactive, NPC1 promoter act inactive, SMN2 splice enh inactive, Rab9 prom act inactive and ELG1 repair inh inactive.
Screening CC(C)c1ccc(NC(=O)Nc2cnccn2)cc1 returned FLuc counter 6.7µM, ELG1 genotoxic inconclusive, NPC1 promoter act inconclusive, Rab9 prom act inconclusive and ELG1 repair inh inconclusive.
CCOC(=O)N1CCN(C(=O)c2ccc3c(=O)n(Cc4ccc(OC)cc4)c(=S)[nH]c3c2)CC1 was read as FLuc counter inactive, ELG1 genotoxic inactive, NPC1 promoter act inactive, SMN2 splice enh inactive, Rab9 prom act inactive and ELG1 repair inh 13µM.
Screening CCOCCn1c(CN(Cc2ccccc2)Cc2ccccc2)nc2c1c(=O)[nH]c(=O)n2C returned FLuc counter inactive, ELG1 genotoxic inactive, NPC1 promoter act inactive, SMN2 splice enh inactive, Rab9 prom act inactive and ELG1 repair inh inactive.
O=C(Nc1nccs1)c1cncc(Br)c1 was read as FLuc counter inconclusive, ELG1 genotoxic inactive, NPC1 promoter act inconclusive, SMN2 splice enh 11µM, Rab9 prom act 4µM and ELG1 repair inh inconclusive.
For Clc1cc(NCc2cccs2)ccc1N1CCOCC1 the results were FLuc counter inconclusive, ELG1 genotoxic 18µM, NPC1 promoter act inconclusive, SMN2 splice enh inconclusive, Rab9 prom act inconclusive and ELG1 repair inh inconclusive.
For CCOC(=O)Cc1csc(NC(=O)Cc2ccccc2)n1 the results were FLuc counter inactive, ELG1 genotoxic inactive, NPC1 promoter act inactive, Rab9 prom act inactive and ELG1 repair inh inactive.
O=C(CNC(=O)c1ccccc1F)OCCCOC(=O)CNC(=O)c1ccccc1F was read as FLuc counter inactive, ELG1 genotoxic inactive, NPC1 promoter act inactive, Rab9 prom act inactive and ELG1 repair inh inconclusive.
Screening O=c1[nH]c(/C=C/c2ccccc2F)nc2ccccc12 returned FLuc counter 0.76µM, ELG1 genotoxic 12µM, NPC1 promoter act inconclusive, Rab9 prom act 0.25µM and ELG1 repair inh inconclusive.
`Nc1ccc(C(=O)OCCc2ccccc2)cc1` gave FLuc counter 0.6µM, ELG1 genotoxic inconclusive, NPC1 promoter act 3.5µM, Rab9 prom act 3.2µM and ELG1 repair inh inconclusive.
Screening COc1ccccc1CNC(=O)c1cc(Sc2cccc(Cl)c2)nc2ccccc12 returned FLuc counter inactive.
`Cc1cc(Cl)c2oc(C(=O)N(C)Cc3cc(C)[nH]n3)c(C)c2c1` gave FLuc counter inactive, ELG1 genotoxic inactive, NPC1 promoter act inactive, Rab9 prom act inactive and ELG1 repair inh inactive.
COc1ccc(C(=O)/C=C/N2CCCCC2)cc1OC was read as FLuc counter 24µM, ELG1 genotoxic inactive, NPC1 promoter act inconclusive, SMN2 splice enh inactive, Rab9 prom act inactive and ELG1 repair inh inactive.
COc1cc(NC(=O)c2cccc(Cl)c2Cl)ccc1NC(=O)c1cc2ccccc2o1 was read as FLuc counter inactive and SMN2 splice enh inactive.
Screening Cc1cc(C)c(Cn2c3ccccc3c3cnn(CC(=O)NCCCc4ccccc4)c(=O)c32)c(C)c1 returned FLuc counter inactive and SMN2 splice enh inactive.
`N#Cc1ccc(-c2cccnc2)nc1SCC(=O)c1ccccc1` gave FLuc counter inconclusive, ELG1 genotoxic inactive, NPC1 promoter act inconclusive, Rab9 prom act 3.2µM and ELG1 repair inh inconclusive.
`CC1CCc2c(sc(NC(=O)c3cccs3)c2C(=O)O)C1` (stereo not drawn) gave FLuc counter 6.75µM, ELG1 genotoxic inactive, NPC1 promoter act inactive, Rab9 prom act inactive[1.84 µM] and ELG1 repair inh inactive.
Cc1csc(NC(=O)c2cnc3ccccc3n2)n1 was read as FLuc counter 2.39µM, ELG1 genotoxic inconclusive, NPC1 promoter act inconclusive, Rab9 prom act inconclusive and ELG1 repair inh inconclusive.
For Cc1nc(-c2cccc(N)c2)cs1 the results were FLuc counter inactive, ELG1 genotoxic inactive, NPC1 promoter act inactive, SMN2 splice enh inactive, Rab9 prom act inactive and ELG1 repair inh inconclusive.
For S=C1SCN(Cc2ccccc2)CN1Cc1ccccc1 the results were FLuc counter inactive, ELG1 genotoxic inactive, NPC1 promoter act inactive, Rab9 prom act inactive and ELG1 repair inh inactive.
`COc1ccc2cc3c(N)nn(C(=O)c4ccc(OC)c(OC)c4)c3nc2c1` gave FLuc counter inactive, NPC1 promoter act inactive, SMN2 splice enh inactive and Rab9 prom act inactive.
Screening CCN(CC)c1ccc2nc3ccccc3[n+](CC)c2c1 returned FLuc counter 15µM, ELG1 genotoxic inactive, NPC1 promoter act inactive, Rab9 prom act inactive and ELG1 repair inh 3.7µM.
C=NCc1cc2c(OC[C@@H](O)CNC(C)(C)C)cccc2[nH]1 was read as SMN2 splice enh inactive.
Nc1ccccc1-c1nc2ccccc2[nH]c1=O was read as FLuc counter 24µM, ELG1 genotoxic inactive, NPC1 promoter act inconclusive, Rab9 prom act inconclusive and ELG1 repair inh inconclusive.
`NS(=O)(=O)c1ccc(CCNC(=O)c2ccc3c(c2)OCO3)cc1` gave FLuc counter inactive, ELG1 genotoxic inactive, NPC1 promoter act inactive, Rab9 prom act inactive and ELG1 repair inh inactive.
`Cc1nn(C)c2c1c(C(F)(F)F)cc(=O)n2Cc1ccc(Br)cc1F` gave FLuc counter inactive.
O=C(c1ccc2c(c1)N(Cc1cccc(Cl)c1)C(=O)c1ccccc1S2(=O)=O)N1CCC(Cc2ccccc2)CC1 was read as FLuc counter inactive.
O=C(CC1Nc2ccccc2NC1=O)c1ccccc1 (stereo not drawn) was read as FLuc counter 3.01µM, ELG1 genotoxic 9.2µM, NPC1 promoter act inconclusive, SMN2 splice enh 12.6µM, Rab9 prom act 2.51µM and ELG1 repair inh inconclusive.

High-throughput results deposited in PubChem BioAssay by National Center for Advancing Translational Sciences (NCATS).
